The panel holds about 83,000 compounds, 20% with a hit somewhere; the sample as a whole holds those more often.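 The endpoint reported here, percent growth, reads 100 for growth as untreated, 0 for no net growth and -100 for all cells dead.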 Active and inactive are the calls of the source. The calls were made as follows: active = growth percent below 10; inactive = the rest.
Experiments:
Test in all cases: NCI-60 one-dose screen, 48 h (100 = growth as untreated, 0 = no growth, -100 = all killed)
HCT-15 colon = conditions: 10 µM
HT29 colon = conditions: 10 µM
SNB-75 CNS = conditions: 10 µM
SNB-19 CNS = conditions: 10 µM
U251 CNS = conditions: 10 µM
PC-3 prostate = conditions: 10 µM
SK-MEL-5 melanoma = conditions: 10 µM
LOX IMVI melanoma = conditions: 10 µM
SK-MEL-28 melanoma = conditions: 10 µM
SK-MEL-2 melanoma = conditions: 10 µM
EKVX NSCLC = conditions: 10 µM
SN12C renal = conditions: 10 µM
UO-31 renal = conditions: 10 µM
TK-10 renal = conditions: 10 µM unless noted
ACHN renal = conditions: 10 µM
CAKI-1 renal = conditions: 10 µM
A498 renal = conditions: 10 µM
CCRF-CEM leukemia = conditions: 10 µM
MOLT-4 leukemia = conditions: 10 µM
UACC-62 melanoma = conditions: 10 µM unless noted

Measured: growth

CCCCC1C(=O)N(c2ccccc2)N(c2ccccc2)C1=O
inactive: HCT-15 colon 102% | HT29 colon 104% | SNB-75 CNS 117% | SNB-19 CNS 102% | U251 CNS 105% | PC-3 prostate 98.9% | SK-MEL-5 melanoma 102% | LOX IMVI melanoma 99.4% | SK-MEL-28 melanoma 111% | SK-MEL-2 melanoma 98.7% | EKVX NSCLC 105% | SN12C renal 96.2% | UO-31 renal 90.4% | TK-10 renal 103% | ACHN renal 102% | CAKI-1 renal 103% | A498 renal 125% | CCRF-CEM leukemia 95.8% | MOLT-4 leukemia 107%

Oc1ccc(O)cc1
inactive: HCT-15 colon 101% | HT29 colon 97.7% | SNB-75 CNS 102% | SNB-19 CNS 115% | U251 CNS 99.1% | PC-3 prostate 89.2% | UACC-62 melanoma 103% | LOX IMVI melanoma 92.6% | SK-MEL-28 melanoma 112% | SK-MEL-2 melanoma 104% | EKVX NSCLC 113% | SN12C renal 106% | UO-31 renal 82% | TK-10 renal 128% | ACHN renal 85.4% | A498 renal 115% | CCRF-CEM leukemia 62.7% | MOLT-4 leukemia 78.6%

OCc1ccc(-c2ccc(-c3ccc(CO)s3)o2)s1
inactive: HCT-15 colon 51% | SNB-75 CNS 58.8% | SNB-19 CNS 78.4% | U251 CNS 15.3% | PC-3 prostate 73.1% | SK-MEL-5 melanoma 60.6% | LOX IMVI melanoma 73.2% | SK-MEL-2 melanoma 79.7% | EKVX NSCLC 99.9% | SN12C renal 55.7% | UO-31 renal 41.4% | ACHN renal 63.7% | CCRF-CEM leukemia 41.5% | MOLT-4 leukemia 33.1%
active: HT29 colon -26.5% | UACC-62 melanoma -35% | TK-10 renal -20.9% | CAKI-1 renal -54.3% | A498 renal -89.1%

C[C@@H](c1ccccc1)[C@@H](C(=O)O)c1ccccc1
inactive: HCT-15 colon 95.4% | HT29 colon 103% | SNB-75 CNS 88.4% | SNB-19 CNS 92.4% | U251 CNS 93.1% | PC-3 prostate 94.5% | SK-MEL-5 melanoma 98.2% | LOX IMVI melanoma 98.4% | SK-MEL-28 melanoma 108% | SK-MEL-2 melanoma 99.5% | SN12C renal 98.1% | UO-31 renal 91.2% | ACHN renal 96.4% | A498 renal 96.7% | CCRF-CEM leukemia 98.9% | MOLT-4 leukemia 102%

CCCCC(=O)c1ccc(OC)cc1
inactive: HCT-15 colon 91.3% | HT29 colon 107% | SNB-75 CNS 101% | SNB-19 CNS 104% | U251 CNS 97.9% | PC-3 prostate 110% | SK-MEL-5 melanoma 96.5% | UACC-62 melanoma 111% | LOX IMVI melanoma 102% | SK-MEL-28 melanoma 111% | SN12C renal 105% | UO-31 renal 97% | ACHN renal 96.3% | CAKI-1 renal 99.2% | A498 renal 84.1% | CCRF-CEM leukemia 92.1% | MOLT-4 leukemia 104%

Oc1ccccc1O
inactive: HCT-15 colon 95.6% | HT29 colon 92.1% | SNB-75 CNS 89.4% | SNB-19 CNS 80.2% | U251 CNS 82.7% | PC-3 prostate 87.4% | SK-MEL-5 melanoma 89.3% | UACC-62 melanoma 86.8% | LOX IMVI melanoma 85.3% | SK-MEL-28 melanoma 101% | EKVX NSCLC 109% | SN12C renal 83.8% | TK-10 renal 80.8% | ACHN renal 92.4% | CAKI-1 renal 93.9% | A498 renal 87.9% | CCRF-CEM leukemia 27.1% | MOLT-4 leukemia 74.4%

CNC(=O)c1ccccc1CC1(O)c2ccccc2Oc2ccccc21
inactive: HCT-15 colon 44.6% | SNB-75 CNS 58.3% | SNB-19 CNS 93% | U251 CNS 47.8% | PC-3 prostate 35.3% | SK-MEL-5 melanoma 41.9% | UACC-62 melanoma 43.6% | LOX IMVI melanoma 57.9% | SK-MEL-28 melanoma 63.8% | SN12C renal 80.9% | TK-10 renal 58.9% | ACHN renal 54.4% | CAKI-1 renal 44.8% | CCRF-CEM leukemia 56.4% | MOLT-4 leukemia 38.1%
active: HT29 colon 7.73% | A498 renal 0.171%

Cc1ccc(C(=O)N/N=C/c2ccc3c(c2)OCO3)cc1
inactive: HCT-15 colon 91.6% | HT29 colon 104% | SNB-75 CNS 95.8% | SNB-19 CNS 96.7% | U251 CNS 101% | PC-3 prostate 82.8% | SK-MEL-5 melanoma 100% | UACC-62 melanoma 76.3% | LOX IMVI melanoma 89.1% | SK-MEL-28 melanoma 107% | EKVX NSCLC 101% | SN12C renal 96% | TK-10 renal 98% | ACHN renal 94.3% | CAKI-1 renal 93.3% | A498 renal 96.6% | CCRF-CEM leukemia 84.8% | MOLT-4 leukemia 91.2%

CC(=O)OC(OC(C)=O)C1CCCO1 (centres undefined)
inactive: HCT-15 colon 104% | HT29 colon 106% | SNB-75 CNS 90.2% | SNB-19 CNS 109% | U251 CNS 105% | PC-3 prostate 95.5% | SK-MEL-5 melanoma 104% | UACC-62 melanoma 95.2% | LOX IMVI melanoma 89.7% | SK-MEL-28 melanoma 97% | EKVX NSCLC 97.7% | SN12C renal 96.8% | TK-10 renal 103% | ACHN renal 98.7% | CAKI-1 renal 112% | A498 renal 106% | CCRF-CEM leukemia 109% | MOLT-4 leukemia 123%

CC(C)(C)c1cc(O)c(C(C)(C)C)cc1O
inactive: HCT-15 colon 97.9% | HT29 colon 98.3% | SNB-75 CNS 92.7% | SNB-19 CNS 49.2% | U251 CNS 75.2% | PC-3 prostate 76.3% | SK-MEL-5 melanoma 67.8% | LOX IMVI melanoma 98.1% | SK-MEL-28 melanoma 94.4% | SK-MEL-2 melanoma 86.6% | SN12C renal 87.4% | UO-31 renal 90.3% | ACHN renal 92.4% | CAKI-1 renal 84.4% | A498 renal 58.5% | CCRF-CEM leukemia 80.4% | MOLT-4 leukemia 73.2%

CCS(=O)(=O)c1cc(=O)[nH]c(=O)[nH]1
inactive: HCT-15 colon 109% | HT29 colon 101% | SNB-75 CNS 82.4% | SNB-19 CNS 102% | U251 CNS 93.8% | PC-3 prostate 124% | SK-MEL-5 melanoma 93.2% | LOX IMVI melanoma 101% | SK-MEL-28 melanoma 98.9% | SK-MEL-2 melanoma 101% | EKVX NSCLC 91.4% | SN12C renal 101% | UO-31 renal 90.1% | TK-10 renal 102% | CAKI-1 renal 88.4% | A498 renal 121% | CCRF-CEM leukemia 110% | MOLT-4 leukemia 128%

CC1CCC2C(C)(C)C3CC12CC1OC13C (centres undefined)
inactive: HCT-15 colon 97.7% | HT29 colon 107% | SNB-75 CNS 97.5% | SNB-19 CNS 102% | U251 CNS 102% | PC-3 prostate 99.5% | SK-MEL-5 melanoma 96.9% | UACC-62 melanoma 103% | LOX IMVI melanoma 98.3% | SK-MEL-28 melanoma 103% | SN12C renal 97.1% | UO-31 renal 109% | TK-10 renal 104% | ACHN renal 103% | CAKI-1 renal 98.5% | A498 renal 94% | CCRF-CEM leukemia 112% | MOLT-4 leukemia 110%

O=C(O)c1cccc([N+](=O)[O-])c1O
inactive: HCT-15 colon 99.9% | HT29 colon 101% | SNB-75 CNS 96.1% | SNB-19 CNS 99.1% | U251 CNS 101% | PC-3 prostate 107% | SK-MEL-5 melanoma 105% | LOX IMVI melanoma 95.1% | SK-MEL-28 melanoma 116% | SK-MEL-2 melanoma 118% | SN12C renal 102% | UO-31 renal 86.1% | ACHN renal 104% | CAKI-1 renal 99% | A498 renal 109% | CCRF-CEM leukemia 100% | MOLT-4 leukemia 99.5%

Cc1ccccc1C1N=C2Oc3ccccc3C=C2C(=O)N1 (centres undefined)
active: A498 renal -11.6%
inactive: HCT-15 colon 36.8% | HT29 colon 49.7% | SNB-75 CNS 21% | SNB-19 CNS 61.3% | U251 CNS 63.8% | PC-3 prostate 16.3% | SK-MEL-5 melanoma 30.7% | UACC-62 melanoma 35.1% | LOX IMVI melanoma 57.3% | SK-MEL-28 melanoma 41.5% | SN12C renal 43.3% | TK-10 renal 53.7% | CAKI-1 renal 31.1% | CCRF-CEM leukemia 38.4% | MOLT-4 leukemia 44%

COC(=O)c1ccc(NC(=O)CCl)cc1
active: LOX IMVI melanoma -19.8%
inactive: HCT-15 colon 61.7% | HT29 colon 76.3% | SNB-75 CNS 83% | SNB-19 CNS 92.7% | U251 CNS 26.2% | PC-3 prostate 78.2% | SK-MEL-5 melanoma 80.6% | UACC-62 melanoma 72.2% | SK-MEL-28 melanoma 101% | SN12C renal 76.6% | UO-31 renal 107% | TK-10 renal 88% | ACHN renal 85.7% | CAKI-1 renal 83.9% | A498 renal 97.4% | MOLT-4 leukemia 72.7%

OC(c1ccccn1)C(O)c1ccccn1 (centres undefined)
inactive: HCT-15 colon 97.6% | HT29 colon 106% | SNB-75 CNS 89.9% | SNB-19 CNS 99.3% | U251 CNS 109% | PC-3 prostate 102% | UACC-62 melanoma 95.6% | LOX IMVI melanoma 96% | SK-MEL-28 melanoma 113% | SK-MEL-2 melanoma 108% | EKVX NSCLC 124% | SN12C renal 91.5% | UO-31 renal 89% | TK-10 renal 108% | ACHN renal 98.2% | CAKI-1 renal 116% | A498 renal 95.9% | CCRF-CEM leukemia 104% | MOLT-4 leukemia 95.1%

CC(=O)OC(C(=O)O)c1ccccc1 (centres undefined)
inactive: HCT-15 colon 111% | HT29 colon 104% | SNB-75 CNS 116% | SNB-19 CNS 115% | U251 CNS 109% | PC-3 prostate 91% | SK-MEL-5 melanoma 105% | UACC-62 melanoma 112% | LOX IMVI melanoma 105% | SK-MEL-28 melanoma 119% | EKVX NSCLC 111% | SN12C renal 101% | TK-10 renal 117% | ACHN renal 106% | CAKI-1 renal 104% | CCRF-CEM leukemia 86% | MOLT-4 leukemia 95.5%
